Measured values as given in the supplement of paper PMC9177965.

tested on: HT29 sg-Ctrl (RNF43 wildtype); experiment: cell viability activity relative to DMSO (negative = inhibition); higher = more viable cells (less growth inhibition); conditions: 5 µM; 96 h
Method: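 Broad Repurposing Library primary screen at a single dose of 5 uM. HT29 sg-Ctrl and HT29 RNF43 G659fs CRISPR-edited isogenic cells were seeded at 2500 cells/well in 384-well plates in duplicate and treated for 96 h. Viability was read by CellTiter-Glo and reported as % activity relative to DMSO, with MG132 as the positive control (negative = growth inhibition).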

SMILES	cell viability activity
COc1cc([C@@H]2c3cc4c(cc3[C@@H](O[C@@H]3O[C@@H]5CO[C@@H](C)O[C@H]5[C@H](O)[C@H]3O)[C@H]3COC(=O)[C@H]23)OCO4)cc(OC)c1OP(=O)(O)O	-24.7%
CN1CCN(Cc2ccc(-c3cnc4[nH]cc(-c5ccc6[nH]ccc6c5)c4c3)cc2)CC1	-82.4%
CCN(CC)C(=S)SSC(=S)N(CC)CC	-43.6%
CN(c1ccccc1CNc1nc(Nc2ccc3c(c2)CC(=O)N3)ncc1C(F)(F)F)S(C)(=O)=O	-57.8%
COc1ccc(C[C@H](NC(=O)[C@H](C)NC(=O)CN2CCOCC2)C(=O)N[C@@H](Cc2ccccc2)C(=O)[C@@]2(C)CO2)cc1	-94.4%
O=C(Cc1ccc(-c2ccc(OCCN3CCOCC3)cc2)cn1)NCc1ccccc1	-52%
COc1cccc2c1C(=O)c1c(O)c3c(c(O)c1C2=O)C[C@@](O)(C(=O)CO)C[C@@H]3O[C@H]1C[C@H](N)[C@@H](O)[C@H](C)O1	-76.5%
CC[C@@]1(O)C(=O)OCc2c1cc1n(c2=O)Cc2c-1nc1cc(F)c(C)c3c1c2[C@@H](N)CC3	-90.4%
CN1CC[C@H](c2c(O)cc(O)c3c(=O)cc(-c4ccccc4Cl)oc23)[C@H](O)C1	-87.7%
CC(=O)c1c(C)c2cnc(Nc3ccc(N4CCNCC4)cn3)nc2n(C2CCCC2)c1=O	-48.4%
O=[N+]([O-])c1ccc2c(c1)S(=O)(=O)C=C2	-91%
COc1ccc(NC(=O)c2ccc(-c3ccc(-c4noc(C)n4)cc3C)cc2)cc1OCCN(C)C	-90.6%
CCNC(=O)c1noc(-c2cc(C(C)C)c(O)cc2O)c1-c1ccc(CN2CCOCC2)cc1	-86%
Cc1ccc(-n2nc(C(C)(C)C)cc2NC(=O)NCc2cc(F)ccc2Oc2ccc3c(cnn3CCO)c2)cc1	-42.9%
Clc1ccc(C2(c3ccc(-c4cn[nH]c4)cc3)CCNCC2)cc1	-86.8%
O=c1[nH]cc(F)c(=O)[nH]1	-14.8%
COc1cc(/C=C/C(=O)CC(=O)/C=C/c2ccc(O)c(OC)c2)ccc1O	-84.2%
COc1ccc2c(O[C@@H]3C[C@H]4C(=O)N[C@]5(C(=O)NS(=O)(=O)C6CC6)C[C@H]5/C=C\CCCCN(C)C(=O)[C@@H]4C3)cc(-c3nc(C(C)C)cs3)nc2c1C	-23.2%
COc1cccc(OCCCN)c1-c1cc(Nc2cnc(C#N)cn2)n[nH]1	-86.9%

SMILES	cell viability activity
O=C(Nc1ccncc1)Nc1ccc(-c2nc(N3CCOCC3)nc(N3C4CCC3COC4)n2)cc1	-36.2%
CCN1CCN(Cc2ccc(Nc3ncc(F)c(-c4cc(F)c5nc(C)n(C(C)C)c5c4)n3)nc2)CC1	-44.9%
CNC(=O)c1ccccc1Nc1nc(Nc2ccc3c(c2OC)CCC[C@H](N2CCN(CCO)CC2)C3)ncc1Cl	-85.5%
CCCCNc1ncc2c(-c3ccc(CN4CCN(C)CC4)cc3)cn([C@H]3CC[C@H](O)CC3)c2n1	-91.1%
CC(C)[C@H](C(=O)Nc1ccc(C(=O)NO)cc1)c1ccccc1	-89.9%
O=C(CCCCCCNC(=O)c1cnc(N(c2ccccc2)c2ccccc2)nc1)NO	-45.9%
Cn1nccc1Nc1nccc(-c2ccn([C@H](CO)c3ccc(Cl)c(F)c3)c(=O)c2)n1	-52.1%
CC(C)C[C@@H](C=O)NC(=O)[C@H](CC(C)C)NC(=O)[C@H](CC(C)C)NC(=O)OCc1ccccc1	-96.2%
CCS(=O)(=O)Nc1ccc2[nH]c(O)c(C(=Nc3ccc(CN4CCCCC4)cc3)c3ccccc3)c2c1	-75.4%
Cc1ncc(NC(=O)c2ccc(CN3CCN(C)CC3)c(C(F)(F)F)c2)cc1Nc1nccc(-c2cccnc2)n1	-49%
O=C(/C=C/c1cccc(S(=O)(=O)Nc2ccccc2)c1)NO	-73.9%
COc1cc(NC(C)CCCN)c2ncccc2c1 (configuration not stated)	-22.4%
COc1cc2c(Nc3ccc(Cl)c(Cl)c3F)ncnc2cc1OC[C@@H]1C[C@@H]2CN(C)C[C@@H]2C1	-90.3%
CN(C)C/C=C/C(=O)Nc1cccc(C(=O)Nc2cccc(Nc3ncc(Cl)c(-c4c[nH]c5ccccc45)n3)c2)c1	-94.7%
O=P(O)(O)C(O)(Cn1ccnc1)P(=O)(O)O	-25.6%
CNc1nc(-c2ccc3c(N)n[nH]c3c2)cc(N2C[C@@H](C(=O)NC3CCCCC3)CC[C@H]2C)n1	-23%
COc1ccc(S(=O)(=O)N(C(C)=O)c2ccccc2/C=C/c2cc[n+]([O-])cc2)cc1	-75.5%
COc1cc(-c2ncn(/C=C/C(=O)OC(C)C)n2)cc(C(F)(F)F)c1	-76.9%
